# Laboratory results: PubChem BioAssay (EPA / NIEHS)
# Results filed as inconclusive are left out. Activity calls are given as the source filed them. Rule for the calls: active = hit-call score of the fitted dose curve at least 0.9, where 1 is the maximum; inconclusive = response in the unintended direction; inactive = score below 0.9.
# How the values were obtained:
# [1] = target: rat Histamine Receptor (H3), Hrh3 (gene 85268) (UniProt Q9QYN8); test: NVS_GPCR_rH3: NovaScreen (NVS) G Protein-Coupled Receptor Assay for rat Histamine Receptor (H3) (AID 2283303)
# Procedure, shortened: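 Filter-binding radioligand competition on rat forebrain membranes, 1 h incubation; compounds screened at 25 µM in duplicate and followed in concentration series to 50 µM, loss of bound signal vs DMSO.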
# [2] = target: rat Neurokinin-1 Receptor (NK1), Tacr1 (gene 24807) (UniProt P14600); test: NVS_GPCR_rNK1: NovaScreen (NVS) G Protein-Coupled Receptor Assay for rat Neurokinin-1 Receptor (NK1) (AID 2283309)
# Procedure, shortened: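 Competitive radioligand binding to NK1 in rat submaxillary membranes, 1 h incubation, filtration and scintillation read-out. Compounds first screened at 25 uM in duplicate, then concentration-response for actives; signal loss relative to DMSO.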
# [3] = target: rat Neurokinin-3 Receptor (NK3), Tacr3 (gene 24808) (UniProt P16177); test: NVS_GPCR_rNK3: NovaScreen (NVS) G Protein-Coupled Receptor Assay for rat Neurokinin-3 Receptor (NK3) (AID 2283310)
# Procedure, shortened: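 Filter-based radioligand displacement on rat cortex membrane preparations, read by scintillation 2 h post-dose. Chemicals first tested in duplicate at 25 uM; actives followed up in concentration series with a 50 uM maximum.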
# [4] = target: rat Neonicotinoid receptor (NNR), Chrna7 (gene 25302) (UniProt Q05941); test: NVS_LGIC_rNNR_BungSens: NovaScreen (NVS) Ligand-Gated Ion Channel Assay for rat Neonicotinoid receptor (NNR) (AID 2283315)
# Procedure, shortened: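 Rat cortical membrane preparation incubated 2.5 h with tritiated or iodinated radioligand and test chemical. Bound radioactivity was filtered and counted by scintillation, and displacement was analysed against DMSO.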
# [5] = target: rat Opioid Receptor, Non-selective Binding, Oprm1 (gene 25601) (UniProt P33535); test: NVS_GPCR_rOpiate_NonSelective: NovaScreen (NVS) G Protein-Coupled Receptor Assay for rat Opioid Receptor, Non-selective Binding (AID 2283318)
# Procedure, shortened: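 Filter-based radioligand displacement using rat forebrain membrane preparations, measured 1.5 h post-dosing. Single-concentration duplicate screen at 25 uM, follow-up in concentration series; activity taken as signal loss relative to DMSO.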
# [6] = NVS_IC_rCaDHPRCh_L: NovaScreen (NVS) Ion Channel Assay for rat Calcium Channel, Type L, Dihydropyridine Site (CaDHPRCh_L) (AID 2283320)
# Procedure, shortened: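 Rat cortex membrane preparation; dihydropyridine-site radioligand displacement read 1 h post-dose by filtration and scintillation. Primary single-point screen 25 uM in duplicate, then concentration series to 50 uM maximum; DMSO as negative control.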
# [7] = target: Sodium channel protein type 1 subunit alpha (Rattus norvegicus) (UniProt P04774); test: NVS_IC_rNaCh_site2: NovaScreen (NVS) Ion Channel Assay for rat Sodium Channel, Site 2 (NaCh) (AID 2283322);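 note: hit means loss of radioligand binding signal relative to DMSO so AC50 marks displacement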
# Procedure, shortened: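 Initial duplicate single-point testing at 25 uM, followed by concentration-response runs for actives. Binding of radioligand to rat forebrain membranes quantified after 1 h via filter-based radiodetection.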
# [8] = target: Metabotropic glutamate receptor 1 (Rattus norvegicus) (UniProt P23385); test: NVS_GPCR_rmMGluR1: NovaScreen (NVS) G Protein-Coupled Receptor Assay for rat Glutamate Metabotropic Receptor 1 (MGluR1) (AID 2283305)
# Procedure, shortened: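 Binding to native receptor from rat cerebellum extract, measured as displacement of a radioligand (scintillation counting, filter separation) after 1 hour. Compounds tested at 25 uM in duplicate, then titrated to a 50 uM maximum.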
# [9] = target: rat Opioid Receptor, Non-selective Sodium (Na+) Binding, Oprm1 (gene 25601) (UniProt P33535); test: NVS_GPCR_rOpiate_NonSelectiveNa: NovaScreen (NVS) G Protein-Coupled Receptor Assay for rat Opioid Receptor, Non-selective Sodium (Na+) Binding (AID 2283311)
# Procedure, shortened: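 Filtration radioligand binding on rat forebrain membrane preparations, read 1.5 h after dosing. Single-concentration 25 µM primary screen in duplicate, followed by singleton concentration series to 50 µM max for actives; DMSO baseline.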
# [10] = target: rat Somatostatin Receptor (SST), Sstr1 (gene 25033) (UniProt P28646); test: NVS_GPCR_rSST: NovaScreen (NVS) G Protein-Coupled Receptor Assay for rat Somatostatin Receptor (SST) (AID 2283314)
# Procedure, shortened: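 Single-concentration duplicate screen (25 uM), then concentration-response up to 50 uM for chemicals passing a threshold such as 30% inhibition. Membranes came from rat forebrain. Binding was measured 1 h post-dose by filter radiodetection and scintillation, relative to DMSO.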
# [11] = target: rat Vasopressin 1 Receptor (V1), Avpr1a (gene 25107) (UniProt P30560); test: NVS_GPCR_rV1: NovaScreen (NVS) G Protein-Coupled Receptor Assay for rat Vasopressin 1 Receptor (V1) (AID 2283316)
# Procedure, shortened: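 Concentration-response up to 50 uM for chemicals passing a threshold such as 30% inhibition in an initial duplicate 25 uM screen. Displacement of radioligand from rat liver membranes measured after 1.5 h by filtration and scintillation.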
# NCBI gene 24521 = test: NVS_IC_rKATPCh: NovaScreen (NVS) Ion Channel Assay for rat Potassium Channel, ATP-Sensitive (KATPCh) (AID 2283319)
# Procedure, shortened: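 Primary duplicate screen at 25 uM, then singleton concentration series to 50 uM maximum, in a rat cortex membrane radioligand displacement assay. Binding measured by filtration and scintillation 2 h post-dose; DMSO baseline.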
# [12] = target: rat Glutamate, AMPA Site (AMPA), Gria1 (gene 50592) (UniProt P19490); test: NVS_LGIC_rAMPA: NovaScreen (NVS) Ligand-Gated Ion Channel Assay for rat Glutamate, AMPA Site (AMPA) (AID 2283324)
# Procedure, shortened: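 Screening at 25 uM in duplicate preceded concentration series reaching 50 uM for qualifying compounds. Radioligand displacement on rat forebrain membranes, 1 h, filter-based scintillation readout; reduced binding relative to DMSO.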
# [13] = target: rat Gamma-Aminobutyric Acid Type A Receptor, Non-Selective (GABAR-NonSelective), Gabra1 (gene 29705) (UniProt P62813); test: NVS_LGIC_rGABAR_NonSelective: NovaScreen (NVS) Ligand-Gated Ion Channel Assay for rat Gamma-Aminobutyric Acid Type A Receptor, Non-Selective (GABAR-NonSelective) (AID 2283326)
# Procedure, shortened: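 Compounds were first screened in duplicate at 25 uM, with actives run as singleton concentration series (max 50 uM). Binding of a radioligand to rat whole-brain GABA-A preparation was measured by filtration and scintillation counting after 1 h, DMSO baseline.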
# [14] = target: rat Glutamate, NMDA Agonist Site (GluNMDA), Grin1 (gene 24408) (UniProt P35439); test: NVS_LGIC_rGluNMDA_Agonist: NovaScreen (NVS) Ligand-Gated Ion Channel Assay for rat Glutamate, NMDA Agonist Site (GluNMDA) (AID 2283327)
# Procedure, shortened: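 Radioligand displacement at the agonist site on rat forebrain membrane preparations, read by filter scintillation after 1 h. Chemicals were first run at 25 uM in duplicate; those passing threshold were titrated to a 50 uM maximum.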
# [15] = target: rat Adrenergic Receptor, Alpha 2 (Adra2), Non-selective Binding, Adra2a (gene 25083) (UniProt P22909); test: NVS_GPCR_rAdra2_NonSelective: NovaScreen (NVS) G Protein-Coupled Receptor Assay for rat Adrenergic Receptor, Alpha 2 (Adra2), Non-selective Binding (AID 2283299)
# Procedure, shortened: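 Filter-based scintillation counting of radioligand binding to rat cortical membrane receptors, measured 1.25 hours post-dosing; loss of signal versus DMSO indicates displacement. Initial single-concentration duplicate at 25 uM, then concentration series.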
# [16] = target: rat Glutamate Metabotropic Receptor 5 (MGluR5), Grm5 (gene 24418) (UniProt P31424); test: NVS_GPCR_rmMGluR5: NovaScreen (NVS) G Protein-Coupled Receptor Assay for rat Glutamate Metabotropic Receptor 5 (MGluR5) (AID 2283307)
# Procedure, shortened: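 Compounds first screened in duplicate at 25 uM, then in concentration series up to 50 uM if over threshold. Radioligand displacement on rat whole-brain membranes, filtration and scintillation counting after 1.5 h; binding loss relative to DMSO.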
# [17] = target: human Serotonin, 5-Hydroxytryptamine Receptor 3 (5HT3), HTR3A (gene 3359) (UniProt P46098); test: NVS_LGIC_h5HT3: NovaScreen (NVS) Ligand-Gated Ion Channel Assay for human Serotonin, 5-Hydroxytryptamine Receptor 3 (5HT3) (AID 2283325)
# Procedure, shortened: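 Initially tested at 25 uM in duplicate, then up to 50 uM in concentration-response for actives, compounds competed with a radioligand for HEK293-derived human 5-HT3 receptor. Bound counts were measured by filtration and scintillation at 1 h; loss of signal versus DMSO.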
# [18] = target: rat Gamma-Aminobutyric Acid Type B Receptor (GABBR), Gabbr1 (gene 81657) (UniProt Q9Z0U4); test: NVS_GPCR_rGABBR: NovaScreen (NVS) G Protein-Coupled Receptor Assay for rat Gamma-Aminobutyric Acid Type B Receptor (GABBR) (AID 2283301)
# Procedure, shortened: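 Rat cortical membrane preparation, competitive radioligand binding for 1 h with filtration and scintillation readout. Actives from duplicate single-point 25 uM screening proceeded to concentration series with 50 uM top concentration.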
# Sequence of rat Neurokinin-3 Receptor (NK3), Tacr3 (gene 24808) (P16177 whole entry, looked up): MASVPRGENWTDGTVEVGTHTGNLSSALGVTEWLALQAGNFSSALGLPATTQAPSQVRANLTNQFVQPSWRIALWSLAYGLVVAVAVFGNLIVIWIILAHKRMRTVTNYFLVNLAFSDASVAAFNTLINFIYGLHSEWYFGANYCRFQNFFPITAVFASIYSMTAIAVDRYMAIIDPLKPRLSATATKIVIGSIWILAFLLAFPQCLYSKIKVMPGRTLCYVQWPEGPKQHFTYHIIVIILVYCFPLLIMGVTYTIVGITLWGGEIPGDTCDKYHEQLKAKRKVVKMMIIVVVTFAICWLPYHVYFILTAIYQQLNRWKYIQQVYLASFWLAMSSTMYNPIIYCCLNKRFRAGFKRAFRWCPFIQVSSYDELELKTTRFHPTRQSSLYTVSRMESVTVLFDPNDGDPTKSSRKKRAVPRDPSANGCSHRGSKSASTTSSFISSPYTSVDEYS
# Sequence of rat Gamma-Aminobutyric Acid Type B Receptor (GABBR), Gabbr1 (gene 81657) (Q9Z0U4 whole entry, looked up): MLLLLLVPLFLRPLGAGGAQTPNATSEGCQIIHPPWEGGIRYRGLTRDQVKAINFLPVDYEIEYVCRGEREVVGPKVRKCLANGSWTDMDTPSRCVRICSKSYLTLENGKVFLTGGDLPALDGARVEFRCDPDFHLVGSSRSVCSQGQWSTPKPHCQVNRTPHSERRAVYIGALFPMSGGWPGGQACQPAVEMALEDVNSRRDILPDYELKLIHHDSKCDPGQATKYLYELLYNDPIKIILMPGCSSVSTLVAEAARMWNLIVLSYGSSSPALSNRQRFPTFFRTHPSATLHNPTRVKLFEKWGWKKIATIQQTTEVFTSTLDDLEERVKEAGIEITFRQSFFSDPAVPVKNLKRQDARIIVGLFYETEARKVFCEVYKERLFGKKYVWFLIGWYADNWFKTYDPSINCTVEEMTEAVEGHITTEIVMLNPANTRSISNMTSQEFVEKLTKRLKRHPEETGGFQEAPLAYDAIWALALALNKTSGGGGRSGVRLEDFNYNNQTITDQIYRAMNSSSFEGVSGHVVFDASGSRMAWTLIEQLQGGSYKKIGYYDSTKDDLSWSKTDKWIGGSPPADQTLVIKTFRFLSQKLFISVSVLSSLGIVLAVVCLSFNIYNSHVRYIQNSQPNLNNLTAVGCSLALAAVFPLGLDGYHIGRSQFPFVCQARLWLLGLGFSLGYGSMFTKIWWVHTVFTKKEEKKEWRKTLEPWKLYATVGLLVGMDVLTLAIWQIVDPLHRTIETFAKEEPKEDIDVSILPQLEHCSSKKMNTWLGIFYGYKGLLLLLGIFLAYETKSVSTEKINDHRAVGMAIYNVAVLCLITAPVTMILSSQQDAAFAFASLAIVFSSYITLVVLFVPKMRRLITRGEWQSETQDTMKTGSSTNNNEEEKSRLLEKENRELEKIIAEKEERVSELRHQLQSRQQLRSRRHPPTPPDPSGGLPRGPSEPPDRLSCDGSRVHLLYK
# Sequence of rat Neonicotinoid receptor (NNR), Chrna7 (gene 25302) (Q05941 whole entry, looked up): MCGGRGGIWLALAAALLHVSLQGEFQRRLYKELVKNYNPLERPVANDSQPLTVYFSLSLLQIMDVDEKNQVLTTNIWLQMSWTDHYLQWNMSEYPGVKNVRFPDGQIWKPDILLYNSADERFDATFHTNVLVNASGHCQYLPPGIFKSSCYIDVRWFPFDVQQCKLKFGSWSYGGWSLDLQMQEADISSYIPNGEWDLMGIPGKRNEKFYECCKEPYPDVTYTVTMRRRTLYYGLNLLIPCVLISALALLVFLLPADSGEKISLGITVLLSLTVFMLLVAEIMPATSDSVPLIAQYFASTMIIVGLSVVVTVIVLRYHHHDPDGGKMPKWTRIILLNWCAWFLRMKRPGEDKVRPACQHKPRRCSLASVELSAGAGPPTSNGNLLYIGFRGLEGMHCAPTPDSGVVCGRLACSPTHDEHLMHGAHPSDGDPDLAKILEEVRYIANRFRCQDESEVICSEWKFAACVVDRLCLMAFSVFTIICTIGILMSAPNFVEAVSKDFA
# Sequence of human Serotonin, 5-Hydroxytryptamine Receptor 3 (5HT3), HTR3A (gene 3359) (P46098 whole entry, looked up): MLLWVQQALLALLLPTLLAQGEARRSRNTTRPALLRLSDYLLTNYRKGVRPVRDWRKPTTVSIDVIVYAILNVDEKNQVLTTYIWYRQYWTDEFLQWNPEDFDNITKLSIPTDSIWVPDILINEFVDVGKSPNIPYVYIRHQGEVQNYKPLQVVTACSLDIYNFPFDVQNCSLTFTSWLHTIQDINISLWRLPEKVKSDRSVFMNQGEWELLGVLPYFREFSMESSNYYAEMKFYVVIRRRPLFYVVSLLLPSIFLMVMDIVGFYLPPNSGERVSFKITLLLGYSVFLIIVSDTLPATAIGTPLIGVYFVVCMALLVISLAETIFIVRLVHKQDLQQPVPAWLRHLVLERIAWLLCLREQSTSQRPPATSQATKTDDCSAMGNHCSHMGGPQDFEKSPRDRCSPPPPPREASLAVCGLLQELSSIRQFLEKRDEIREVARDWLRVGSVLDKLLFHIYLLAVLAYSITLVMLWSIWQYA
# Sequence of rat Somatostatin Receptor (SST), Sstr1 (gene 25033) (P28646 whole entry, looked up): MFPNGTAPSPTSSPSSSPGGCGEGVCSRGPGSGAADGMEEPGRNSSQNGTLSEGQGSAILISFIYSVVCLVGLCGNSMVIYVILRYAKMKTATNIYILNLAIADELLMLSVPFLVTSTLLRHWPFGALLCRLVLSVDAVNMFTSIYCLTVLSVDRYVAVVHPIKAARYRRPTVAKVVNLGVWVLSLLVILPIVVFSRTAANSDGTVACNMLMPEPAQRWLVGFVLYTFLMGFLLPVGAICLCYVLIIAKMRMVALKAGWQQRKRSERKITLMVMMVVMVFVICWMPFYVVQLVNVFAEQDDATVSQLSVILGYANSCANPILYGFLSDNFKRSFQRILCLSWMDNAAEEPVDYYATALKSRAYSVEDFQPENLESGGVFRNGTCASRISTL
# Sequence of rat Adrenergic Receptor, Alpha 2 (Adra2), Non-selective Binding, Adra2a (gene 25083) (P22909 whole entry, looked up): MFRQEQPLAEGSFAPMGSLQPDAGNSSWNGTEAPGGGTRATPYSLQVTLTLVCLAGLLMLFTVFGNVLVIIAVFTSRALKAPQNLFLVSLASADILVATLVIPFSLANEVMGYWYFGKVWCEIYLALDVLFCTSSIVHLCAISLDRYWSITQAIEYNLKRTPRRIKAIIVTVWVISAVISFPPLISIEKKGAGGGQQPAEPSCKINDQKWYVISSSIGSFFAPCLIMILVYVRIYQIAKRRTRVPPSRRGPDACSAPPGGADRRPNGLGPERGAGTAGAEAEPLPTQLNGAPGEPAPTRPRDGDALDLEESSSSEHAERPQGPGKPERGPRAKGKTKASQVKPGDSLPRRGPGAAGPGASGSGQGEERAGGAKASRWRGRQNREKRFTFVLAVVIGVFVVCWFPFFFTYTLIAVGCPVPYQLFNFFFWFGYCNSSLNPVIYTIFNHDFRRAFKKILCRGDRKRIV
# Sequence of rat Opioid Receptor, Non-selective Sodium (Na+) Binding, Oprm1 (gene 25601) (P33535 whole entry, looked up): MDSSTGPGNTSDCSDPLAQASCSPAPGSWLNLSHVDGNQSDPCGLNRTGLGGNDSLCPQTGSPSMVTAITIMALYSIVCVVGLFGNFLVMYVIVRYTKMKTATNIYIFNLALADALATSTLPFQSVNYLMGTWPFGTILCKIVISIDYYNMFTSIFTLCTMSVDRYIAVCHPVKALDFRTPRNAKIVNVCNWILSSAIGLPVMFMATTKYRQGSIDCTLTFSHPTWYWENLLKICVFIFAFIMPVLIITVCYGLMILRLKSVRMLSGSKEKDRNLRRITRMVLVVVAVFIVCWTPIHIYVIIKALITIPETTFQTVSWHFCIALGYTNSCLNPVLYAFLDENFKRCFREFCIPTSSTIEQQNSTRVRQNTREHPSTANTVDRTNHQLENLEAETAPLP
# Sequence of rat Opioid Receptor, Non-selective Binding, Oprm1 (gene 25601) (P33535 whole entry, looked up): as above
# Sequence of rat Glutamate, AMPA Site (AMPA), Gria1 (gene 50592) (P19490 whole entry, looked up): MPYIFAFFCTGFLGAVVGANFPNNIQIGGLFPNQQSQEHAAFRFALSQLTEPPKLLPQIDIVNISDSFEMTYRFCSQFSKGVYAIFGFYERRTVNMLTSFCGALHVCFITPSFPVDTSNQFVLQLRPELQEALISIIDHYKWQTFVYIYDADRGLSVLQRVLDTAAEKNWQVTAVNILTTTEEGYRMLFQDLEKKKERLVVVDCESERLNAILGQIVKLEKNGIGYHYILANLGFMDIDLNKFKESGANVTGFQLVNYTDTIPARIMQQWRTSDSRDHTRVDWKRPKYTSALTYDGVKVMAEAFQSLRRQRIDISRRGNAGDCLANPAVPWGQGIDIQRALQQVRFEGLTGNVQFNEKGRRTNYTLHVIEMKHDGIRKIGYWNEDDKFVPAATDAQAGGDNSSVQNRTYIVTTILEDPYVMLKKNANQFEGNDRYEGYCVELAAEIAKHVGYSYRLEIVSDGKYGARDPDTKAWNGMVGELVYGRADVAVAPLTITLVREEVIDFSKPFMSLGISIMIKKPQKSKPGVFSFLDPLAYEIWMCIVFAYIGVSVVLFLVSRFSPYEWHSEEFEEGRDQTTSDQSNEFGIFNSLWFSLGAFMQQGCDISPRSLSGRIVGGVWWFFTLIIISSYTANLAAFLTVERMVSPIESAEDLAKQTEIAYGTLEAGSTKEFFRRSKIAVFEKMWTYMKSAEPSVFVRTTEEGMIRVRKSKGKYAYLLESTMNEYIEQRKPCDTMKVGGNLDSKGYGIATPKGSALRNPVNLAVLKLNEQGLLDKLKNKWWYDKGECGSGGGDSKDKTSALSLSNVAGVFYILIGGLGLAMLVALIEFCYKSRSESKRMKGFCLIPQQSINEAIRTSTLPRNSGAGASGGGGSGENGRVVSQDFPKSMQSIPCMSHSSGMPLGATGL
compound,measurement,setting,value
O=C1c2ccccc2C(=O)N1CCc1noc(-c2ccc(CN3CCCCCC3)s2)n1,AC50,[1],16.8 µM (active)
same,AC50,[2],12 µM (active)
same,outcome,[3],inactive
same,outcome,[4],inactive
same,AC50,[5],21.1 µM (active)
same,AC50,[6],6.2 µM (active)
same,AC50,[7],13.4 µM (active)
Cc1oc2c(NC(=O)c3c(Cl)cccc3Cl)cccc2c1C(C)(C)O,outcome,[2],inactive
CN(C)C(=O)C1(N2CCCCC2)CCN(CC[C@@]2(c3ccc(Cl)c(Cl)c3)CN(C(=O)c3ccccc3)CCO2)CC1,AC50,[8],15.5 µM (active)
same,AC50,[2],10.9 µM (active)
same,AC50,[3],0.00216 µM (active)
same,AC50,[9],3.48 µM (active)
same,AC50,[10],12.6 µM (active)
same,outcome,[4],inactive
same,AC50,[11],38.2 µM (active)
same,AC50,[5],1.73 µM (active)
same,outcome,NCBI gene 24521,inactive
same,AC50,[6],0.655 µM (active)
same,AC50,[7],0.822 µM (active)
same,AC50,[12],4.68 µM (active)
same,AC50,[13],2 µM (active)
same,AC50,[14],29.3 µM (active)
CCN(CC)C(=O)c1cc(S(=O)(=O)Cc2ccccc2)c(N2CCC(c3ccccc3)CC2)cc1N(CC)CCN(C)C,AC50,[15],15.2 µM (active)
same,AC50,[2],23.4 µM (active)
same,outcome,[9],inactive
same,outcome,[5],inactive
same,AC50,[7],0.419 µM (active)
c1ccc(C[n+]2cccc3ccccc32)cc1,outcome,[1],inactive
same,outcome,[2],inactive
same,AC50,[4],25 µM (active)
same,AC50,[5],14.5 µM (active)
same,AC50,[7],10.7 µM (active)
Cc1occc1C(=O)Nc1ccc(C(=O)N2CCC(F)(F)/C(=C\C(=O)N3CCC(N4CCCCC4)CC3)c3ccccc32)cc1,AC50,[1],4.22 µM (active)
same,outcome,[16],inactive
same,AC50,[2],11.7 µM (active)
same,AC50,[9],5.68 µM (active)
same,AC50,[4],4.14 µM (active)
same,outcome,[11],inactive
same,AC50,[5],5.85 µM (active)
same,AC50,[7],4.89 µM (active)
CN(C)c1ccc(C(=C2C=CC(=[N+](C)C)C=C2)c2ccc(N(C)C)cc2)cc1,AC50,[15],1.15 µM (active)
same,AC50,[1],23 µM (active)
same,AC50,[2],15.6 µM (active)
same,AC50,[3],11.5 µM (active)
same,AC50,[9],9.72 µM (active)
same,outcome,[10],inactive
same,AC50,[4],16.4 µM (active)
same,AC50,[5],2.21 µM (active)
same,AC50,[6],4.99 µM (active)
same,AC50,[7],0.263 µM (active)
same,outcome,[12],inactive
same,AC50,[17],16.7 µM (active)
O=C(O)Cc1cc(I)c(Oc2ccc(O)c(I)c2)c(I)c1,outcome,[18],inactive
same,outcome,[4],inactive
same,outcome,[5],inactive
Cc1ncc(CO)c(CO)c1O,outcome,[18],inactive
COc1cccc([C@H](O)C2CCN(CCc3ccc(F)cc3)CC2)c1OC,AC50,[15],1.58 µM (active)
same,outcome,[18],inactive
same,AC50,[9],15.7 µM (active)
same,AC50,[5],6.91 µM (active)
same,AC50,[6],25 µM (active)
same,AC50,[7],3.64 µM (active)
same,outcome,[17],inactive
Cc1cc(F)ccc1-c1cc(N2CC[C@@H](O)[C@H]2CO)ncc1N(C)C(=O)C(C)(C)c1cc(C(F)(F)F)cc(C(F)(F)F)c1,AC50,[8],8.39 µM (active)
same,AC50,[2],0.274 µM (active)
same,outcome,[9],inactive
same,AC50,[7],5.99 µM (active)
CCOC(=O)O[C@H](C)OC(=O)c1ccc2c(c1)cc(C(=O)NC1CCN(C(C)C)CC1)n2Cc1cc(-c2ccc(Cl)s2)on1,AC50,[15],5.66 µM (active)
same,AC50,[8],17 µM (active)
same,AC50,[2],32.1 µM (active)
same,AC50,[10],14.9 µM (active)
same,AC50,[6],9.36 µM (active)
same,AC50,[7],9.62 µM (active)
same,outcome,[17],inactive
CC/C(=C(/CC)c1ccc(O)cc1)c1ccc(O)cc1,AC50,[15],36.3 µM (active)
same,outcome,[18],inactive
same,AC50,[10],25 µM (active)
same,AC50,[5],12 µM (active)
same,outcome,[12],inactive
CCCCCCCCCCCC[N+](C)(C)C,AC50,[15],19.1 µM (active)
same,AC50,[2],44.9 µM (active)
same,AC50,[7],13 µM (active)
